# Laboratory results reported in PubChem BioAssay AID371 (SRMLSC, 2006).
# In all, about 3,300 compounds went through this assay and about 280 (8.5%) were called active. The sample as a whole holds a higher share of actives than the screen did. Unmarked numbers belong to inactive results.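 How the source made its calls: active means mean growth inhibition over the two runs of 50% or more; inactive means mean growth inhibition under 50%.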
# Assay: A549 NSCLC cell proliferation inhibitors – ATP luminescence, human non-small cell lung line, primary screen (AID 371);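 further: compound exposure lasted 72 h before the ATP read; 0% = untreated cell signal and 100% = no luminescence left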
# Details: at 10 µM, stronger effect = higher value
row,Structure (SMILES),growth inhibition
1,c1coc(CNc2ncnc3ccccc23)c1,23.6%
2,COc1ccc(-c2cc(=O)[nH]c(=O)[nH]2)cc1,1.67%
3,CCCc1cc(-c2nc(N)ncc2-c2ccc3c(c2)OCCCO3)c(O)cc1OC,78.2% (active)
4,CCC(CC)n1[nH]c(=O)cc1N,1.19%
5,CCOC(=O)c1ccc(CSc2ncn[nH]2)o1,-2.33%
6,CC(C)C(=O)N1CCN(c2nc(-c3ccccc3)c3c(c2C#N)CC(C)(C)OC3)CC1,34.1%
7,O=C1OC(N2CCN(C/C=C/c3ccccc3)CC2)c2ccccc21 (stereo not drawn),7.88%
8,O=C(Nc1ccccc1)c1cc(N2CCOCC2)nc2ccccc12,8.97%
9,CCOC(=O)CSC1=C(C#N)C(c2ccc(OC)cc2)C2=C(CC(C)(C)CC2=O)N1 (stereo not drawn),9.46%
10,Cn1c(Cn2cnc(Cl)c2Cl)nc2ccccc21,-4.26%
11,COc1cc(C2Nc3cccc4cccc(c34)N2)cc(OC)c1OC(C)=O,68.5% (active)
12,Cc1cc(C)n(CC2CC(=O)N(c3ccc(F)c(Cl)c3)C2=O)n1 (stereo not drawn),1.52%
13,CN(CC(O)COc1ccc(OCC(O)CN(C)C2CCCCC2)cc1)C1CCCCC1 (stereo not drawn),50.1% (active)
14,CN(C)c1ccc(O)c2c1CC1CC3[C@@H](N(C)C)C(=O)C(C(N)=O)=C(O)[C@]3(O)C(=O)C1=C2O (stereo partly drawn),59.9% (active)
15,Cn1c(=O)c2c(nc(NCc3ccc4c(c3)OCO4)n2Cc2ccc(F)cc2)n(C)c1=O,74.4% (active)
16,COc1cccc(-c2nc(NCCN3CCOCC3)c3ccccc3n2)c1O,80.7% (active)
17,CN1CCN(CCCN2c3ccccc3Sc3ccc(C(F)(F)F)cc32)CC1,93.1% (active)
18,COc1ccc(C(=O)N/C(N)=N/c2nc3ccccc3o2)cc1,28.8%
19,COC(=O)c1cc(Br)c(=O)n(-c2cc(C)on2)c1,5.44%
20,Cn1c(OCc2cccnc2)nc2c1c(=O)n(Cc1ccc(Cl)cc1)c(=O)n2C,35.5%
21,Brc1ccc(-c2cnnc(N3CCCC3)n2)cc1,24%
22,CC(C)(C)C1CCC2(CC1)C(C#N)=C(SCC(=O)Nc1ccccc1)NC(=O)C2C#N (stereo not drawn),70.2% (active)
23,Cc1cc(C)n(CC2CC(=O)N(c3ccc(C)c(Cl)c3)C2=O)n1 (stereo not drawn),0.93%
24,COc1cccc(C(=O)Nc2ccc(-c3nnc(-c4ccco4)o3)cc2)c1,23.8%
25,COc1ccccc1N(Cc1cc2cccc(C)c2[nH]c1=O)C(=O)C(C)C,12.1%

row,Structure (SMILES),growth inhibition
1,CC(C)Oc1ccc(Cc2c(O)nc(NCCCN(C)C)[nH]c2=O)cc1,-4.15%
2,CCOC(=O)CNC(=O)CCCCCC(=O)NCC(=O)OCC,-12.7%
3,CC1(C)SC2[C@H](NC(=O)C(NC(=O)N3CCNC3=O)c3ccccc3)C(=O)N2C1C(=O)O (stereo partly drawn),3.08%
4,CC(NC(=O)c1ccc(=O)oc1)c1ccccc1 (stereo not drawn),3.88%
5,Cc1cc(=O)oc(C)c1C(=O)N1CCN(Cc2ccc3c(c2)OCO3)CC1,8.78%
6,CCSc1nnc(NC(=O)NC(CC)(C(F)(F)F)C(F)(F)F)s1,82.1% (active)
7,C=CCOc1nc(-c2ccncc2)nc2ccccc12,18.5%
8,CCCCNC(=O)N1CCOCCOCCN(C(=O)NCCCC)CCOCCOCC1,2.12%
9,COc1ccc(OC)c(C2=Nn3c(nnc3-c3ccco3)SC2)c1,23.2%
10,CN1CCN(CCCCC(=O)c2ccccc2)CC1,6%
11,O=C(NCC(F)(F)F)Nc1nnc(C(F)(F)F)s1,17.9%
12,Clc1ccc(-n2ncc3c(NCc4ccccn4)ncnc32)cc1,12.7%
13,N#C/C(=C\c1ccc(O)c(O)c1)C(=O)NCCCc1ccccc1,64.3% (active)
14,CC(C)N1CCc2c(sc(N)c2C#N)C1,17.2%
15,COc1ccc(N2C(=O)CC(N(Cc3ccc(S(N)(=O)=O)cc3)C(C)=O)C2=O)cc1 (stereo not drawn),0.97%
16,O=C(O)CC(NCc1ccco1)C(=O)OCC1CCCO1 (stereo not drawn),0.9%
17,CCOC(=O)c1[nH]c2ccccc2c1N=CN(CC)CC,1.27%
18,COc1cccc(C2=CC(c3ccccc3)n3nnnc3N2)c1 (stereo not drawn),72.7% (active)
19,CCN1CCc2c(C#N)c(N3CCCCC3)nc(N3CCOCC3)c2C1,4.36%
20,CCOC(=O)c1[nH]c2cc3c(cc2c1NC(=O)CN1CCc2ccccc2C1)OCO3,12.5%
21,CC1(C)Cc2nc(NCCCO)c(C#N)cc2CO1,-0.91%
22,OCCN=C(c1ccccc1)C12CN3CN(CN(C3)C1)C2,-0.01%
23,CCN(CC)CCCN1C(=O)C(O)=C(C(=O)c2ccc(C)o2)C1c1ccc(C)o1 (stereo not drawn),5.46%
24,Cc1cccc(C)c1NC(=O)CSCC(=O)c1ccc(O)c(O)c1,76.2% (active)
25,CCOC(=O)c1ccc(N2C(=O)CC(Sc3nnc(C)s3)C2=O)cc1 (stereo not drawn),-4.68%

row,Structure (SMILES),growth inhibition
1,Cc1[nH]nc2c1C(CCc1ccccc1)C(C#N)=C(N)O2 (stereo not drawn),0.1%
2,Cc1cc(O)ccc1-c1cnc2ccccc2n1,13%
3,CC(C)NCC(O)COc1ccc(CCOCC2CC2)cc1 (stereo not drawn),-0.79%
4,N#CC1=C(N)NC(SCc2ccc(F)cc2)=C(C#N)C12CCCCC2,84.3% (active)
5,COc1ccc(N2CCN(C3CC(=O)NC3=O)CC2)cc1 (stereo not drawn),1.16%
6,COc1ccc(CCn2c(=N)c(C(=O)NCc3ccco3)cc3c(=O)n4ccccc4nc32)cc1OC,48.2%
7,CCOC(=O)CSc1nnc(C)c(=O)[nH]1,2.53%
8,CCOC(=O)CNC(=O)Nc1ccccc1C(=O)OC,-3.41%
9,O=C(O)/C=C/c1ccc(O)c(O)c1,-1.3%
10,Cc1cc2c(C)nc(Cc3ccccc3)nc2o1,1.92%
11,CN(C)[C@@H]1C(=O)C(C(N)=O)=C(O)[C@@]2(O)C(=O)C3=C(O)c4c(O)ccc(Cl)c4[C@@H](O)[C@H]3C[C@@H]12,45.2%
12,CC(C)Cc1nc(N2CCCCC2)c(C#N)c2c1CCC2,20.9%
13,COc1ccc(C(=O)Nc2nc(N)n(-c3ccccc3)n2)cc1OC,1.17%
14,CC(C)Cc1nc(N2CCN(C(=O)C(C)C)CC2)c(C#N)c2c1CCC2,42.3%
15,CCSc1nc(N)c(C#N)c(-c2ccccc2Cl)c1C#N,3.11%
16,O=C(O)CCN(CCC(=O)O)c1nnc(SCc2ccccc2)s1,-4.61%
17,CN1CC2(C)CN(C(c3ccccc3)c3ccccc3)CC(C)(C1)C2O (stereo not drawn),6.36%
18,c1ccc(-c2nnc(OCCN3CCOCC3)c3ccccc23)cc1,-0.08%
19,CCCCOc1ccc(CN(C)c2ncnc(N)n2)cc1,51.9% (active)
20,CCCCOC(=O)CSC1=C(C#N)C(c2ccc3c(c2)OCO3)CC(=O)N1 (stereo not drawn),40.3%
21,CCSc1nnc(NC(=O)NCC(F)(F)F)s1,-0.28%
22,Cc1ccc(OCC(=O)N(C)CCc2ccccn2)cc1,-1.84%
23,N/C(=N\c1nc2ccccc2o1)NC(=O)c1ccccc1NC(=O)c1ccccc1,69.5% (active)
24,c1ccc(CSc2nnc(SCc3ccccn3)s2)nc1,-7.61%
25,CC(C)(C)c1nnc2sc(SCC(=O)c3ccccc3)nn2c1=O,-7.24%

row,Structure (SMILES),growth inhibition
1,CC1N(O)C(c2ccc(Cl)cc2Cl)N(O)C1(C)C (stereo not drawn),-11.8%
2,CCN(CC)CCNC(=O)c1c(C)oc2cc(Br)c(OC)cc12,29.2%
3,CCN(CC)CCN1C(=O)C(=O)/C(=C(/O)c2ccc(OC)cc2)C1c1ccco1 (stereo not drawn),2.24%
4,CCOC(=O)CSc1nc(N2CCOCC2)c2c(c1C#N)CC(C)(C)N(C)C2,13.9%
5,Cn1c(NCc2ccccc2)nc2c1c(=O)n(Cc1ccc(Br)cc1)c(=O)n2C,72.5% (active)
6,Oc1ccccc1CNn1cnnc1,7.07%
7,C/C(=N\O)C1(C)N(O)C(C)(C)C(c2ccco2)=[N+]1[O-] (stereo not drawn),2.56%
8,CCCC(C)n1[nH]c(=O)cc1N (stereo not drawn),-3.66%
9,COc1ccccc1OCC(=O)Nc1ccc(S(=O)(=O)Nc2cc(C)nc(C)n2)cc1,5.4%
10,O=C1NC(=O)C(c2cn(-c3ccccc3)nc2-c2ccc(F)cc2)N1 (stereo not drawn),10.6%
11,Cc1nn(CC(=O)NCCN2CCOCC2)c(=O)c2ccccc12,1.62%
12,COc1ccc2[nH]c3c(N4CCN(Cc5ccc6c(c5)OCO6)CC4)ncnc3c2c1,76.3% (active)
13,COc1cc2[nH]c3c(=O)n(CCN(C(C)C)C(C)C)cnc3c2cc1OC,5.76%
14,Cc1cc(=O)oc2cc(OCCSCCN3CCOCC3)ccc12,8.74%
15,CCC(C)Nc1nc(-c2cccc(OC)c2O)nc2ccccc12 (stereo not drawn),71.5% (active)
16,N#CC1=C(N)N(c2ccccc2)C(c2ccccc2)C1(C#N)C#N (stereo not drawn),21.4%
17,CCc1ccccc1NC(=O)CSC1=C(C#N)C(c2ccc(O)c(OC)c2)C2=C(CCCC2=O)N1 (stereo not drawn),35%
18,CC(=O)Oc1ccc2c(C)cc(=O)[nH]c2c1,10.7%
19,COc1cc(=O)[nH]c(=O)n1CC(=O)c1ccccc1,-1.03%
20,COc1ccc2[nH]cc(C(=O)CN(C)CCc3ccc(OC)c(OC)c3)c2c1,15.3%
21,Oc1c(C=Nc2cccnc2)sc2ccccc12,9.67%
22,Nn1c(SCC(=O)Nc2ccc3c(c2)OCCO3)nnc1C(F)(F)F,14.6%
23,Nc1nonc1-c1noc(-c2ccccc2)n1,8.32%
